In PubChem BioAssay (NCI):
About 83,000 compounds went through this panel and 20% of them were active in at least one assay; those are over-represented in the sample as a whole.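 Method: cells in 96-well plates; compound added at one concentration; 48 h incubation; percent growth measured; values under 10 scored active.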 The source made the active and inactive calls.

tested on: HL-60(TB) leukemia; assay: NCI-60 one-dose screen, 48 h (100 = growth as untreated, 0 = no growth, -100 = all killed); conditions: 10 µM unless noted

SMILES	growth
CCn1cnc(C[C@H](NC(=O)[C@@H](NC(=O)Nc2cc(C(F)(F)F)cc(C(F)(F)F)c2)C(C)C)C(=O)OC)c1	-75.7% [100 µM] (active)
CCO/C=N/C1=C(C#N)C(c2ccc(OC)cc2)c2c(c3ccccc3n(C)c2=O)O1 (centres undefined)	102% (inactive)
CCN1CCN(CC(=O)Nc2nc3ccc(NCc4ccc(Cl)cc4)cc3s2)CC1	29% (inactive)
O=C(Cn1cc(CO)nn1)Nc1nc2ccccc2s1	97.1% (inactive)
COc1cc(-c2nc3c(c(C)nc4c3nnn4-c3ccccc3)c(=O)o2)cc(OC)c1OC	105% (inactive)
CCN1C(=O)N(CC)C2C1NN=c1s/c(=C\c3ccc(C(F)(F)F)cc3)c(=O)n12 (centres undefined)	-49.2% (active)
COc1cc(CNC(=O)c2ccsc2Nc2ccnc(C(F)(F)F)c2)ccc1O	102% (inactive)
CCN(C(=O)c1ccc2c3c(cccc13)C=C2)c1ccccc1	86.4% (inactive)
CC/C(=C(/c1ccc(Cl)cc1)c1ccc(OCCCN(C)C)cc1)c1ccc(OC)cc1	46.2% (inactive)
O=c1[nH]ccc2c(S(=O)(=O)N3CCCNCC3)cccc12	87.1% (inactive)
COc1ccc(/C=C(/C(=O)n2cnnn2)c2cc(OC)c(OC)c(OC)c2)cc1	4.64% (active)
COc1cccc(/C=C/C(=O)c2cccc(Nc3nc(Nc4ccccc4)nc(Nc4ccccc4)n3)c2)c1	94.2% (inactive)
CCN1CCN(C(=O)[C@]23CCC(C)(C)C[C@@H]2C2=CC[C@@H]4[C@@]5(C)C/C(=C/c6ccncc6)C(=O)C(C)(C)[C@@H]5CC[C@@]4(C)[C@]2(C)CC3)CC1	-33.8% (active)
Cc1c([C@H](C(Cl)Cl)[C@H](O)[C@H]2C[C@H](C)C(=O)O2)ccc2c1C(=O)[C@H]1[C@H]2C[C@@H](Br)[C@@]23O[C@@H](CO[C@H]2O)CC13C (some centres undefined)	-16.4% (active)
CC1=NN(c2ccc(S(=O)(=O)O)cc2)C(=O)C1N=Nc1ccc(-c2ccc(N=Nc3ccc(OS(=O)(=O)c4ccc(C)cc4)cc3)c(S(=O)(=O)O)c2)cc1 (centres undefined)	108% (inactive)
Nc1nc2c(c3ncccc13)C(c1ccccc1)Cc1ncccc1-2 (centres undefined)	65.9% (inactive)
CO/C=C/C(=O)c1cc2cnc3c(=N)cc(NC(=O)C(C)C)c([nH]1)c23	-0.789% (active)
Cc1nn(-c2ccc(F)cc2)c2ncnc(Oc3ccc(NC(=O)Nc4ccc(Cl)c(C(F)(F)F)c4)cc3)c12	99% (inactive)
C=C1C(=O)O[C@H]2[C@H]1CC/C(COC(=O)NCc1cc(OC)c(OC)c(OC)c1)=C\CC[C@@]1(C)O[C@@H]21	11.5% (inactive)
O=c1cc(-c2ccccc2)nc(SCc2nc3cc(Cl)c(Cl)cc3[nH]2)[nH]1	101% (inactive)

SMILES	growth
O=C1c2cccc3cccc(c23)C(=O)N1CC#Cc1ccc2c3c(cccc13)C(=O)N(CCN1CCNCC1)C2=O	93% (inactive)
CC(C)CCN(CCC(C)C)CC(O)c1cc2c(c3ccccc13)CCCC2 (centres undefined)	78.6% (inactive)
S=C1SCN(Cc2ccccc2)CN1Cc1ccco1	32% (inactive)
C[C@@H]1CC[C@@H]2[C@@H]1[C@H](OC(=O)/C=C/c1ccccc1)[C@]1(c3ccccc3)C[C@@H](OC(=O)CO)[C@@]2(C)O1	105% (inactive)
O=C(N/N=C/c1cc([N+](=O)[O-])ccc1O)c1cccc2ccccc12	-14% (active)
CNC(=O)c1c(NC(=O)c2ccc(C(C)(C)C)cc2)sc2c1CCC(=O)C2	-13.2% (active)
CCN1CCC2(CC1)NC(=O)c1c(c3ccc(Cl)c(Cl)c3n1C)C2C#N (centres undefined)	30.2% (inactive)
NCCCNc1nc2ccccc2c2c(=O)c3cccc(Cl)c3sc12	-45% (active)
COc1cc2c(c(Br)c1N)-c1cc(Br)c(N)cc1C2=O	88.9% (inactive)
Cc1csc(NC(c2ccccc2)c2c(C)nc3ccccn23)n1 (centres undefined)	111% (inactive)
COc1cc(CC(=O)c2ccc(O)c(OC)c2)ccc1O	87% (inactive)
C#C[C@H](O)/C=C/CCCCCCC#C[C@H](O)CC[C@@H](O)C#CCCCCCC/C=C/[C@@H](O)C#C	-70.8% (active)
O=C1/C(=C/c2cn(-c3ccccc3)nc2-c2ccccc2)SC(=S)N1c1ccc(Cl)cc1	86% (inactive)
C=C1CCC2C3(C)COC(c4ccc(SC)cc4)OC3CCC2(C)C1C/C=C1/C(=O)OCC1O (centres undefined)	-12.1% (active)
O=C(Nc1nn2c(-c3cc(C(F)(F)F)cc(C(F)(F)F)c3)nnc2s1)C1CCCC1	-53.3% (active)
CC(C)(C)CC(C)(C)Nc1c(-c2c(O)c3ccccc3oc2=O)nc2sc3ccccc3n12	21.6% (inactive)
COc1cccc(C(c2cc3c(cc2O)OCO3)N2CCOCC2)c1OC (centres undefined)	97.1% (inactive)
COc1cc(C2CC(c3ccc(Cl)cc3)=NN2C(C)=O)ccc1Oc1nc2c(c(=O)n(C)c(=O)n2C)n1C (centres undefined)	94.2% (inactive)
O=S(=O)(NCCCNc1nccc(-c2c(-c3ccc(F)c(O)c3)nc3sccn23)n1)c1ccc(F)cc1	-54.8% (active)
